PubChem BioAssay AID602373 (National Center for Advancing Translational Sciences (NCATS), 2012)
“And” between values parts separate entries of the source, which are not always exact repeats. Equal values may be shown once. Inconclusive results are not listed. A number with no mark means an inactive call. The source made the active and inactive calls. Calls come from the whole dose curve; as a rule, active = well fitted inhibition curve with a large enough effect; inconclusive = small, poorly fitted or top-dose-only effect; inactive = no such curve, though single readings can be large or run the other way.

Test: qHTS Assay for Inhibitors of Bacillus subtilis Sfp phosphopantetheinyl transferase (PPTase): Hepg2 Assay
Details: HepG2 cytotoxicity counter-screen; series mostly up to 46.1 µM; activity change, negative = inhibition: at the top concentration
Excerpt: The covalent attachment of a phosphopantetheinyl (4'-PP) arm to a variety of synthases and other proteins is a key posttranslational protein modification. The 4'-PP is installed on the proteins post-translationally from coenzyme A (CoA) on a conserved serine residue by action of phosphopantetheinyl transferase (PPTase) enzymes. Phosphopantetheinylation is essential for synthase activity, and removal of the PPTase gene precludes natural product synthesis in microorganisms, or in the case of fatty acid biosynthesis, renders the organism unviable. PPTase enzymes belong to a distinct structural superfamily. Within bacteria, these enzymes are grouped into two classes based upon primary structure, the AcpS-Type and Sfp-Type PPTases.
Sfp-type PPTases, corresponding to an activator of surfactin production in Bacillus subtilis, are responsible for modifying type I polyketide and nonribosomal peptide synthases of prokaryotes. Sfp-type PPTases are responsible for the activation of a variety of pathogen-associated virulence factors. Among these compounds are toxins such as mycolactone from Mycobacterium ulcerans, siderophores such as vibriobactin from Vibrio cholerae or mycobactin from Mycobacterium tuberculosis, as well as the mycolic acids which form the waxy cell wall of Mycobacteria. The biosyntheses of these natural products are considered attractive targets for drug design.
In search of small molecule Sfp-PPTase inhibitors, a fluorescence quenching assay was developed for detection of Bacillus subtilis Sfp-PPTase enzymatic activity in a miniaturized high-throughput format. The consensus ybbr acceptor peptide […] was N-terminally labeled with Black Hole Quencher-2 (BHQ-2) and used in combination with rhodamine-labeled coenzyme A as a co-substrate.
Phosphopantetheinyl transfer is a process essential to cellular viability and maintenance in all forms of life. Cell-permeable and stable compounds acting as PPTase inhibitors are anticipated to be growth inhibitory agents. This assay sought to assess the toxicity of test compounds in the HepG2 hepatocarcinoma cells; a human cell line whose use additionally determines the toxicity of test article metabolites.
NIH Chemical Genomics Center [NCGC]
NIH Molecular Libraries Probe Centers Network [MLPCN]
Assay Submitter (PI): Michale Burkart, University of California, San Diego
Test compounds' toxicity was assessed by measuring cellular ATP content using a luciferase-coupled ATP quantitation assay (CellTiter-Glo; Promega, Madison, WI). In this assay, luminescent signal is proportional to amount of ATP, and thus to the number of metabolically competent cells. Briefly, Hepg2 cell suspension (5 uL, 4 x 10^5 cells/mL) was dispensed into 1,536-well tissue-culture treated white/solid bottom assay plates (Greiner Bio-One North America, Monroe, NC) using a Flying Reagent Dispenser (Aurora Discovery, Carlsbad, CA). Cells were incubated at 37 deg C for 6 hr to allow for cell attachment, followed by addition of compounds via pin tool (Kalypsys, San Diego, CA). After compound addition, plates were incubated for 48 hr at 37 deg C. At the end of the incubation period, CellTiter-Glo reagent (5 uL) was added, plates were incubated at room temperature in the dark for 30 min, and the luminescence intensity of each well was determined using a ViewLux plate reader (PerkinElmer, Shelton, CT). The positive control was 92 uM and 41 uM of tetra-N-Octylammonium bromide, and the negative control was DMSO.

Question: Which Potency does the source give for `Cc1ccnc(NC(=S)NC2CN(c3cccc(C(F)(F)F)c3)C2)c1` here?
Answer: The Potency was 25 µM (active).

Question: For `Cc1ccnc(NC(=S)NCCN(C)c2cccc(C(F)(F)F)c2)c1`, which “activity change, negative = inhibition” value is on record?
Answer: Its value is 3.44%.

Question: With `Cc1cc(C)nc(NC(=S)N2CCN(c3ccc(Cl)nn3)CC2)c1` as the compound, how does the “activity change, negative = inhibition” value read?
Answer: The value was -6.42%.

Question: Which “activity change, negative = inhibition” value does the source give for `Cc1cc(C)nc(NC(=S)N2CCN(c3cnc4nccn4c3)CC2)c1` here?
Answer: The value was -7.6%.

Question: With `Cc1ccc(N2CCN(C(=S)Nc3cc(C)ccn3)CC2)cc1` as the compound, how does the “activity change, negative = inhibition” value read?
Answer: Its value is -4.42%.

Question: Which “activity change, negative = inhibition” value does the source give for `Cc1cc(C)nc(NC(=S)N2CCN(c3ccc4cn(C)nc4c3)CC2)c1` here?
Answer: The value was 11.5%.

Question: With `S=C(Nc1cc(Cl)ccn1)N1CCN(c2ccc(Cl)cc2Cl)CC1` as the compound, how does the “activity change, negative = inhibition” value read?
Answer: Its value is -11.7%.

Question: For `CC(=O)c1ccc(N2CCN(C(=S)Nc3cc(C)ccn3)CC2)cc1`, which “activity change, negative = inhibition” value is on record?
Answer: Its value is -7.72%.

Question: With `Cc1cc(C)nc(NC(=S)N2CCN(c3ccncc3)CC2)c1` as the compound, how does the “activity change, negative = inhibition” value read?
Answer: Its value is 7.96%.

Question: For `Cc1cc(C)nc(NC(=S)N2CCN(c3cc(C(F)(F)F)nc4ccc(C(F)(F)F)cc34)CC2)c1`, which “activity change, negative = inhibition” value is on record?
Answer: The value was -2.74%.

Question: With `Cc1cc(C)nc(NC(=S)N2CCN(c3ncnc4sccc34)CC2)c1` as the compound, how does the Potency read?
Answer: The Potency was 15.8 µM (active).

Question: With `Cc1cc(C)nc(NC(=S)N2CCN(c3ccc(Cl)cc3C(F)(F)F)CC2)c1` as the compound, how does the “activity change, negative = inhibition” value read?
Answer: Its value is -3.78%.

Question: With `Cc1cc(C)nc(NC(=S)N2CCN(c3cc(F)cc(F)c3)CC2)c1` as the compound, how does the “activity change, negative = inhibition” value read?
Answer: The value was 3.56%.

Question: Which Potency does the source give for `Cc1cc(C)nc(NC(=S)N2CCN(c3ccccn3)CC2)c1` here?
Answer: The Potency was “inactive”.

Question: With `Cc1cc(C)nc(NC(=S)N2CCN(Cc3c(F)cccc3Cl)CC2)c1` as the compound, how does the “activity change, negative = inhibition” value read?
Answer: Its value is 4.35%.

Question: Which “activity change, negative = inhibition” value does the source give for `Cc1cc(C)nc(NC(=S)N2CCN(c3noc4ccccc34)CC2)c1` here?
Answer: Its value is -8.93%.

Question: With `Cc1cc(C)nc(NC(=S)N2CCN(S(=O)(=O)c3cccc(C(F)(F)F)c3)CC2)c1` as the compound, how does the “activity change, negative = inhibition” value read?
Answer: The value was -12.4%.

Question: For `FC(F)(F)c1cccc(N2CCN(C(=S)Nc3ncnc4ccccc34)CC2)c1`, which “activity change, negative = inhibition” value is on record?
Answer: Its value is -5.29%.

Question: For `Cc1cc(C)nc(NC(=S)N2CCN(c3cccc(S(C)(=O)=O)c3)CC2)c1`, which “activity change, negative = inhibition” value is on record?
Answer: Its value is -7.99%.

Question: For `Cc1ccnc(NC(=S)N2CCNCC2)c1`, which “activity change, negative = inhibition” value is on record?
Answer: Its value is -3.85%.

Question: For `Cc1cc(C)nc(NC(=S)N2CCN(c3ncccc3C#N)CC2)c1`, which “activity change, negative = inhibition” value is on record?
Answer: Its value is -4.59%.

Question: Which “activity change, negative = inhibition” value does the source give for `FC(F)(F)c1cccc(N2CCN(C(=S)Nc3nccc4ccccc34)CC2)c1` here?
Answer: Its value is 1.47%.

Question: For `Cc1ccnc(NC(=S)N2CCN(c3cccc(C(F)(F)F)c3)C[C@@H]2C)c1`, which “activity change, negative = inhibition” value is on record?
Answer: Its value is -7.74%.

Question: Which Potency does the source give for `Cc1ccnc(NC(=S)N2CCN(c3cccc(C(F)(F)F)c3)CC2)c1` here?
Answer: The Potency was 28.1 µM (active) and 9.96 µM (active) and 25 µM (active).

Question: Which “activity change, negative = inhibition” value does the source give for `Cc1cc(C)nc(NC(=S)N2CCN(c3ccc(C(=O)O)cc3)CC2)c1` here?
Answer: The value was -3.29%.

Question: Which “activity change, negative = inhibition” value does the source give for `Cc1cc(C)nc(NC(=S)N2CCN(c3ccc(NS(C)(=O)=O)nn3)CC2)c1` here?
Answer: The value was 0.438%.

Question: Which “activity change, negative = inhibition” value does the source give for `Cc1cc(C)nc(NC(=S)N2CCN(c3ccc4occc4c3)CC2)c1` here?
Answer: The value was -5.28%.

Question: Which “activity change, negative = inhibition” value does the source give for `Cc1cc(C)nc(NC(=S)N2CCN(c3nccs3)CC2)c1` here?
Answer: Its value is 6.89%.

Question: Which “activity change, negative = inhibition” value does the source give for `Cc1cc(C)nc(NC(=S)N2CCN(c3nccc4ccccc34)CC2)c1` here?
Answer: Its value is -1.21%.

Question: With `Cc1cc(C)nc(NC(=S)N2CCN(c3ncccc3Cl)CC2)c1` as the compound, how does the “activity change, negative = inhibition” value read?
Answer: The value was 2.69%.

Question: For `Cc1cc(C)nc(NC(=S)N2CCN(c3nsc4ccccc34)CC2)c1`, which “activity change, negative = inhibition” value is on record?
Answer: Its value is -7.35%.

Question: With `Cc1cc(C)nc(NC(=S)N2CCN(c3ccc(C(F)(F)F)cc3[N+](=O)[O-])CC2)c1` as the compound, how does the “activity change, negative = inhibition” value read?
Answer: Its value is -9.46%.

Question: With `COc1cccc(NC(=S)N2CCN(c3ccc(Cl)cc3Cl)CC2)n1` as the compound, how does the “activity change, negative = inhibition” value read?
Answer: The value was -2.52%.

Question: For `FC(F)(F)c1cccc(N2CCN(C(=S)Nc3cc(C(F)(F)F)ccn3)CC2)c1`, which Potency is on record?
Answer: Its Potency is 19.9 µM (active).

Question: With `Cc1cc(C)nc(NC(=S)N2CCN(c3nc4ccccc4s3)CC2)c1` as the compound, how does the “activity change, negative = inhibition” value read?
Answer: The value was 1.77%.

Question: With `Cc1ccnc(NC(=O)N2CCN(c3cccc(C(F)(F)F)c3)CC2)c1` as the compound, how does the Potency read?
Answer: Its Potency is 6.28 µM (active).

Question: For `CCN1CCN(C(=S)c2ccc(O)cc2)CC1`, which “activity change, negative = inhibition” value is on record?
Answer: Its value is 6.5%.

Question: Which Potency does the source give for `S=C(Nc1cc(Cl)ccn1)N1CCN(c2cc(Cl)cc(Cl)c2)CC1` here?
Answer: Its Potency is 9.96 µM (active).

Question: For `Cc1ccnc(NC(=S)N2CCN(c3ccc(N)cc3)CC2)c1`, which “activity change, negative = inhibition” value is on record?
Answer: Its value is -12%.

Question: For `CC(=O)N1CCN(C(=S)Nc2cc(C)ccn2)CC1`, which “activity change, negative = inhibition” value is on record?
Answer: Its value is 4.75%.
